# Reference: ChEMBL document CHEMBL4513216, “Probing the Open Global Health Chemical Diversity Library for Multistage-Active Starting Points for Next-Generation Antimalarials” (ACS Infect Dis, 2020)
# Out of some 69,000 compounds screened, about 8,600 (12%) showed an effect of 50% or more. The sample holds strong results, similar compounds and a random draw of the others, so the mix is not that of the screen.
# Test system: Plasmodium berghei
# Assay: Screen against P. berghei liver stage (PbLuc), transformed with Luciferase, at 10uM
# Assay type: functional, HepG2
# Details: tested at 10 uM
row,Compound,INHIBITION
1,COc1ccc(C(CNC(=O)NCc2csc(C)n2)N(C)C)cc1 (stereo not drawn),23.5%
2,NC(=O)C1CCN(C(=O)c2cccn2Cc2cccs2)C1 (stereo not drawn),11.6%
3,CN(Cc1ccc(-n2ccnc2)cc1)CC1CCCN1c1cccnn1 (stereo not drawn),-12.1%
4,CCOc1cc(C(=O)N(C)C)ccc1NC(=O)C(C)c1ccsc1 (stereo not drawn),51.5%
5,CC(C)N1[C@H](Cn2cncn2)C[C@@H]2CN(c3ncccn3)CC[C@@H]21,20.1%
6,Cc1nnc(SCCC(=O)N(C)Cc2ccc(F)cc2F)[nH]1,1.96%
7,O=C(C1CCCCC1)N1CCN(Cc2nc(-c3ccco3)no2)CC1,23.7%
8,COc1ccc(C(=O)N2Cc3cc(C)ccc3OCC2CN(C)C)cc1 (stereo not drawn),66.5%
9,Cc1cc(C(=O)NCCC2CN(C)CCO2)c2cccc(C)c2n1 (stereo not drawn),45.9%
10,N#Cc1c(CN2CCCC2Cn2cncn2)cn2ccccc12 (stereo not drawn),-36%
11,O=C(c1ccnnc1)N1CCN(Cc2cccnc2)c2ncccc2C1,-39.9%
12,CC1CN(CC(=O)N2CCOCC2)CCN1Cc1nccn1C (stereo not drawn),20.915%
13,Cc1cc(CN2CC[C@H]3C[C@@H](c4nc(C5CC5)cs4)O[C@@H]3C2)no1,68.4%
14,O=C(c1ccco1)N1C[C@@H]2OCCN(CCN3CCCC3)[C@@H]2C1,23.3%
15,CC(=O)N1CCN(C(=O)C(C)OCC(F)(F)F)CC1 (stereo not drawn),-22.8%
16,CC(NCc1ccccc1Cl)c1ccc(OCC(=O)NC2CC2)cc1 (stereo not drawn),48.2%
17,Cc1cc(CCC(=O)N2CCCC2)nc(C2CCCN2)n1 (stereo not drawn),24.8%
18,COCc1nn(C(C)C)c2c1CCN(Cc1cccs1)C2,23.5%
19,N#Cc1nccnc1N1CCC(COCc2ccccc2)C1 (stereo not drawn),20.8%
20,Cc1cc(-c2c[nH]nc2C2CCCCN2C(=O)c2ccccc2)on1 (stereo not drawn),23%
21,Cc1nc(C)c(C(C)NCc2cnc(N3CCOCC3)nc2)s1 (stereo not drawn),43.5%
22,Cc1ccc(N2C[C@H]3CCC[C@@H](CN4CCOCC4)[C@H]3C2)nn1,61.9%
23,O=C(c1cc(=O)c(OCc2ccccc2)co1)N1CCSCC1,21.5%
24,CCc1nc(CN2CCCN(Cc3cnn(C)c3)CC2)no1,35.5%

row,Compound,INHIBITION
1,COc1ccc2c(c1)CC(C1CCOCC1)N(C(=O)c1ccn(C)n1)C2 (stereo not drawn),2.45%
2,CC(C)NC(=O)c1ccc2c(c1)nc1n2CCN(Cc2ccco2)C1,-11.4%
3,Cc1nc2c(c(NC(C)C)n1)CCN(C(=O)c1ccno1)CC2,49.1%
4,CC(=O)N1CCC(Cc2ccc(-c3ccnn3C)nc2)CC1,9.45%
5,O=C(NC[C@H]1OC[C@@H]2CCN(Cc3ccco3)C[C@@H]21)c1ccsc1,23.5%
6,CCC1CN(CC(=O)Nc2sccc2C#N)CCO1 (stereo not drawn),17%
7,NC(=O)CC1CCN(Cc2ccccc2OCC(F)(F)F)CC1,16.1%
8,COCc1noc(-c2ccc(N3CCCC3c3nccs3)nc2)n1 (stereo not drawn),43%
9,Fc1ccc(CCC2CCCN(Cc3c[nH]cn3)C2)c(F)c1 (stereo not drawn),71.2%
10,COc1ccccc1N1CCN(C(=O)NC(C)c2nncn2C)CC1 (stereo not drawn),9.14%
11,CC(C)CN1CC2(CCN(C(=O)c3cn4cccnc4n3)CC2)CC1=O,-13.6%
12,CC(=O)CN1CC2(CCNCC2)COc2ccccc2S1(=O)=O,26.3%
13,CN(C)C[C@H]1OC[C@@H]2CCN(C(=O)c3ccc[nH]3)C[C@@H]21,29.8%
14,CN1C(=O)C2(CCN(S(=O)(=O)C3CC3)CC2)c2ccccc21,-3.51%
15,Cc1cn2c(=O)c(-c3ccnc(N[C@@H]4CCOC4)n3)cnc2s1,17.4%
16,O=C(NCc1ccccc1F)C1=NOC2(CCNC2)C1 (stereo not drawn),7.65%
17,CCCc1n[nH]c(C2CN(C(=O)CCCn3ccnc3C)CCO2)n1 (stereo not drawn),87.2%
18,CC(C)C[C@H]1CN(c2nc3c(cc2C(N)=O)CCC3)CC[C@@]1(C)O,-22.5%
19,COc1cc(-n2ccnc2-c2ccc(C(=O)O)s2)ccc1NC(C)=O,17.5%
20,CC(Oc1cc(Cl)cc(Cl)c1)C(=O)NCCC(=O)N(C)C (stereo not drawn),30.7%
21,O=C(C1CC1)N1CCC2(CC1)CNCCO2,51.2%
22,CN1CC(=O)N(c2cccc(F)c2)CC12CCN(Cc1ccncc1)C2 (stereo not drawn),-17.1%
23,O=C(NCC1CCCO1)C1CCN(Cc2nc(C3CC3)no2)CC1 (stereo not drawn),40.2%
24,CN(CCc1ccccn1)C(=O)CCC1CCCN(c2ncccn2)C1 (stereo not drawn),16.1%

row,Compound,INHIBITION
1,CN(C)c1cccc(C(=O)Nc2ccn(CCc3ccncc3)n2)c1,40.7%
2,CC(C)CCN1C2(CCN(c3ncccn3)C2)c2ccccc2S1(=O)=O (stereo not drawn),13.5%
3,CC(O)CN1CCN(Cc2coc(-c3ccccc3)n2)CC1 (stereo not drawn),1.45%
4,COCC(=O)N1CCc2nc(C)nc(NC(C)C)c2CC1,35.8%
5,Cc1cc(CN2CCN(C(=O)NCc3cccs3)CC2)no1,-43.5%
6,CCCc1ccc(S(=O)(=O)Nc2ccc(=O)n(C)c2)cc1,81.1%
7,Cn1cc(CN2CCC(F)(F)C3(CCN(c4ccccn4)C3)C2)cn1 (stereo not drawn),0.618%
8,COc1ccccc1-c1ccnc2nc(N3CCCCC3)[nH]c(=O)c12,23.4%
9,CC(=O)NCc1nnc2n1CCN(Cc1cccs1)C2,76.2%
10,O=C1[C@@H]2CCN(Cc3ccncc3)C[C@@H]2OCCN1c1ccccc1,55.2%
11,COc1ccc(CC(=O)N2CCCC2Cn2cc(C)cn2)c(OC)c1 (stereo not drawn),43.2%
12,Cc1ccc(-c2ncc(C(=O)N3CCCN4CCC[C@H]4C3)c(O)n2)cc1,15.2%
13,CC(=O)c1ccc(-c2cnn(CC(=O)Nc3ccnn3C)c2)nc1,46.1%
14,O=C(NCC1CCC(c2nnc(-c3cccnc3)o2)CC1)C1CC1 (stereo not drawn),50.8%
15,CC(C)CC(=O)N1CC[C@@H]2CN(Cc3cccnc3)S(=O)(=O)[C@@H]2CC1,42.1%
16,Cc1noc(C2CCCN(C(=O)c3cc(-c4ccccc4)on3)C2)n1 (stereo not drawn),47.7%
17,Cc1nc(N)ncc1C(=O)N1CCCC(CCc2ccc(F)cc2)C1 (stereo not drawn),90.3%
18,CC(C)NC(=O)c1cc(-c2ccc(S(C)(=O)=O)cc2)c2cnn(C)c2n1,94.6%
19,CCN1C(=O)C(c2ccccc2)CC12CCN(Cc1cccnc1)CC2 (stereo not drawn),-4.82%
20,O=C(Cn1c(=O)n(Cc2ccco2)c2ncccc21)NC1CCCC1,48.6%
21,O=C(NCCN1CCc2ccccc21)c1cc(-c2ccc(O)cc2)n[nH]1,68.9%
22,O=c1occ(CN2CCCCCC2)c(O)c1CN1CCCCCC1,25.8%
23,CCn1cc(CN2CCCC(COc3ccccc3F)C2)cn1 (stereo not drawn),69.3%
24,COc1ccc(-c2nnc(C(C)N3CCOCC3)o2)cc1 (stereo not drawn),37.5%

row,Compound,INHIBITION
1,Cc1cn(CC(=O)NC2CCC(C(=O)O)CC2)c2ccccc12 (stereo not drawn),26.4%
2,CCc1nccn1C1CCCN(C(=O)c2ccn(C)c(=O)c2)C1 (stereo not drawn),2.9%
3,c1cnn(Cc2nnc3n2CCCN(c2nccs2)C3)c1,53.9%
4,O=C(c1cnccn1)N1CCCC2(CCN(Cc3ccsc3)C2)C1 (stereo not drawn),-15.2%
5,Cc1cccc(CNCC2COC3(CCCC3)O2)c1C (stereo not drawn),50%
6,CN(C)C(=O)CO[C@H]1CN(Cc2ccc(F)cc2)[C@@H]2CCCO[C@H]12,25.1%
7,Cc1oc(-c2nc(C#N)c(NC(C)C)o2)cc1S(=O)(=O)N1CCCC1,34.6%
8,CCN1CC(COc2ccccc2)Oc2ncccc2S1(=O)=O (stereo not drawn),13.9%
9,Cc1cnn(CC2CCCN2C(=O)c2n[nH]c(=O)c3ccccc23)c1 (stereo not drawn),-4.16%
10,CC(C)COC(=O)N1CC(=O)N(Cc2ccco2)CC(O)C1 (stereo not drawn),47.2%
11,COCc1cc(N(C)Cc2cnccn2)nc(C(C)(C)C)n1,62%
12,COCc1cc(CN(C)C(=O)c2c[nH]nc2-c2cccc(F)c2)n[nH]1,-11.2%
13,CC(C)CC(=O)N1CCCn2cnc(CNS(C)(=O)=O)c2C1,-3.33%
14,COc1cc(N2C[C@H]3CN(Cc4ccccn4)C[C@H]3C2)ncn1,85.6%
15,CCCc1nc(C(C)(C)NC(=O)c2ccnn2C)no1,38.3%
16,CN1CCCN(C(=O)c2csc(-c3ccc(C(F)(F)F)cc3)n2)CC1,42.3%
17,Cc1n[nH]c(C)c1C1COCCN1C(=O)c1n[nH]c2ccccc12 (stereo not drawn),-2.25%
18,Cc1nnc(CN(C)S(=O)(=O)c2ccc(Br)cc2Cl)n1C,33.1%
19,Nc1nnnn1NCc1cccc(Cl)c1Cl,61.5%
20,Cc1cnc(CN2CCN(C(C)c3nc(C)no3)CC2)cn1 (stereo not drawn),-14.8%
21,CN(C)C[C@]12COC[C@H]1CN(Cc1ccc3c(c1)OCO3)C2,28.5%
22,c1cc(-c2noc(CN3CCn4c(nnc4C4CC4)C3)n2)cs1,-14.65%
23,Oc1cc(C2CCCCN2Cc2ccsc2)nc(-c2ccncc2)n1 (stereo not drawn),10.9%
24,CN(C)[C@@H]1CCN(C(=O)CC2CC2)[C@H]1Cc1cnn(C)c1,4.27%

row,Compound,INHIBITION
1,CC1CN(C)c2ccccc2CN1C(=O)c1cscn1 (stereo not drawn),-4.15%
2,COCc1cc(N2CCN(c3ccc(Cl)cn3)CC2)n2nccc2n1,54.5%
3,Cc1ncc(CN2CCCC(c3cc(C(F)(F)F)[nH]n3)C2)s1 (stereo not drawn),-17.6%
4,COc1cccc(CNC(C)c2ccc(-n3ccnc3)cc2)c1OC (stereo not drawn),35%
5,CC(C)c1n[nH]c(C2CN(C(=O)c3csnn3)CCO2)n1 (stereo not drawn),52.7%
6,O=C(c1cccs1)N1C[C@@H]2OCCN(CC3CCCO3)[C@@H]2C1 (stereo partly drawn),-17.1%
7,COc1ccc(C2SCC(=O)Nc3n[nH]cc32)c(OC)c1OC (stereo not drawn),32.5%
8,Cc1csc(N2CCCN(C(=O)CCN3CCCC3=O)CC2)n1,-21.8%
9,O=C(NCc1nncn1-c1ccccc1)C1CC1,-21.8%
10,c1cnn(CC2CN(Cc3nc(C4CC4)no3)CCO2)c1 (stereo not drawn),-12.2%
11,O=C1[C@H]2CN(CC3CCOCC3)C[C@H]2CN1c1ccsc1,5.63%
12,O=C(CN(Cc1ccco1)C1CC1)N1CCCCCC1,-8.11%
13,O=C(c1cc(-n2cccn2)ccn1)N1CCOc2ccncc21,52.9%
14,O=C(NC1CCCC1)C1(Cc2cc(C3CCOC3)no2)CCNCC1 (stereo not drawn),26.7%
15,O=C(COc1cccc(F)c1)N1C[C@@H](CN2CCCC2)C[C@H](CO)C1,-1.315%
16,COCC(=O)N1CCC2(C1)c1ccccc1S(=O)(=O)N2CCC(C)C (stereo not drawn),-14.2%
17,CCN(CC)S(=O)(=O)N1CCc2nc(C3CCNCC3)ncc2C1,32.3%
18,O=C(c1ccc[nH]1)N1CCOCC12CCCC2,40.9%
19,CCc1nccn1-c1cncc(C2CCCN2Cc2ccc(F)cc2)n1 (stereo not drawn),31.1%
20,CC(C)Cc1cc(NC(=O)c2cccnc2)n(C)n1,-10.6%
21,NC(=O)N1CC[C@H](O)[C@@H]1Cc1cccnc1,38.1%
22,Cc1nn(-c2cc(Cl)cc(Cl)c2)c(C)c1CCC(=O)O,46.1%
